# Several values for one entry are separate records, joined by “and”; a condition that tells them apart may be missing. Equal entries are not always repeated. About 2,000 (36%) of roughly 5,500 compounds were called active. About 18% were inconclusive and are not listed. The list shows a part of the results. A number with no mark means an inactive call. Cut-off read from the data, not from the text of the source: active = normalized growth mostly below about 0.91 (no sharp cut-off); inconclusive = no clear call, values can overlap the other calls; inactive = mostly above about 0.92.
# Assay: chemical genetic growth profiling, strain panel (AID 1159580);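 note: tested at 20 µM; growth read once vehicle control cultures reached saturation at 30 °C; 1 = growth at the plate median or of vehicle wells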
# Details: S. cerevisiae deletion strains, growth OD
smiles,measurement,setting,value
COc1cc(OC)c2ccc(=O)oc2c1,normalized growth,"locus YAL013W, strain DEP1, stronger effect = lower value",1.01
same,normalized growth,"locus YAL021C, strain ccr4, stronger effect = lower value",1
same,normalized growth,"locus YAL026C, strain drs2, stronger effect = lower value",0.964
same,normalized growth,"locus YAL030W, strain snc1, stronger effect = lower value",0.976
same,normalized growth,"locus YBL061C, strain skt5, stronger effect = lower value",0.966
same,normalized growth,"locus YBR009C, strain hhf1, stronger effect = lower value",0.935
same,normalized growth,"locus YBR021W, strain FUR4, stronger effect = lower value",0.949
same,normalized growth,"locus YBR023C, strain chs3, stronger effect = lower value",0.964
same,normalized growth,"locus YBR171W, strain sec66, stronger effect = lower value",0.972
same,normalized growth,"locus YBR229C, strain ROT2, stronger effect = lower value",1.01
same,normalized growth,"locus YBR231C, strain swc5, stronger effect = lower value",0.963
same,normalized growth,"locus YBR279W, strain paf1, stronger effect = lower value",0.973
same,normalized growth,"locus YCL011C, strain gbp2, stronger effect = lower value",0.962
same,normalized growth,"locus YCL016C, strain dcc1, stronger effect = lower value",0.968
same,normalized growth,"locus YCL029C, strain bik1, stronger effect = lower value",1
same,normalized growth,"locus YCL061C, strain MRC1, stronger effect = lower value",0.974
same,normalized growth,"locus YCL069W, strain vba3, stronger effect = lower value",0.992
same,normalized growth,"locus YCR088W, strain abp1, stronger effect = lower value",0.984
same,normalized growth,"locus YDL005C, strain med2, stronger effect = lower value",0.987
same,normalized growth,"locus YDL035C, strain GPR1, stronger effect = lower value",0.99
same,normalized growth,"locus YDL040C, strain nat1, stronger effect = lower value",0.974
same,normalized growth,"locus YDL074C, strain BRE1, stronger effect = lower value",0.979
same,normalized growth,"locus YDL101C, strain DUN1, stronger effect = lower value",1.01
same,normalized growth,"locus YDL134C, strain PPH21, stronger effect = lower value",0.992
same,normalized growth,"locus YDL185W, strain tfp1, stronger effect = lower value",0.982
same,normalized growth,"locus YDL192W, strain arf1, stronger effect = lower value",0.988
same,normalized growth,"locus YDR001C, strain nth1, stronger effect = lower value",0.975
same,normalized growth,"locus YDR069C, strain doa4, stronger effect = lower value",0.951
same,normalized growth,"locus YDR101C, strain arx1, stronger effect = lower value",0.994
same,normalized growth,"locus YDR137W, strain rgp1, stronger effect = lower value",0.922
same,normalized growth,"locus YDR150W, strain NUM1, stronger effect = lower value",1
same,normalized growth,"locus YDR159W, strain sac3, stronger effect = lower value",0.971
same,normalized growth,"locus YDR162C, strain NBP2, stronger effect = lower value",1
same,normalized growth,"locus YDR195W, strain ref2",1.19 [resistant] (active)
same,normalized growth,"locus YDR297W, strain sur2, stronger effect = lower value",0.978
same,normalized growth,"locus YDR318W, strain mcm21, stronger effect = lower value",1
same,normalized growth,"locus YDR334W, strain swr1, stronger effect = lower value",0.962
same,normalized growth,"locus YDR335W, strain msn5, stronger effect = lower value",0.974
same,normalized growth,"locus YDR388W, stronger effect = lower value",1.01
same,normalized growth,"locus YDR392W, strain spt3, stronger effect = lower value",0.736 (active)
same,normalized growth,"locus YDR502C, strain sam2, stronger effect = lower value",0.989
same,normalized growth,"locus YEL003W, strain gim4, stronger effect = lower value",0.973
same,normalized growth,"locus YEL037C, strain rad23, stronger effect = lower value",0.961
same,normalized growth,"locus YEL061C, strain CIN8 (second series), stronger effect = lower value",0.964
same,normalized growth,"locus YEL061C, strain CIN8, stronger effect = lower value",1
same,normalized growth,"locus YER015W, strain faa2, stronger effect = lower value",0.973
same,normalized growth,"locus YER016W, strain bim1, stronger effect = lower value",0.975
same,normalized growth,"locus YER110C, stronger effect = lower value",0.983
same,normalized growth,"locus YER111C, strain swi4, stronger effect = lower value",0.965
same,normalized growth,"locus YER155C, strain BEM2 (second series), stronger effect = lower value",0.661 (active)
same,normalized growth,"locus YER155C, strain BEM2, stronger effect = lower value",0.999
same,normalized growth,"locus YER167W, strain BCK2, stronger effect = lower value",1.02
same,normalized growth,"locus YFR010W, strain ubp6, stronger effect = lower value",0.951
same,normalized growth,"locus YGL078C, strain dbp3, stronger effect = lower value",0.995
same,normalized growth,"locus YGL086W, strain mad1, stronger effect = lower value",1
same,normalized growth,"locus YGL167C, strain pmr1, stronger effect = lower value",0.965
same,normalized growth,"locus YGL173C, strain kem1, stronger effect = lower value",0.945
same,normalized growth,"locus YGL227W, strain vid30, stronger effect = lower value",0.974
same,normalized growth,"locus YGL240W, strain doc1, stronger effect = lower value",0.868 (active)
same,normalized growth,"locus YGL248W, strain PDE1, stronger effect = lower value",1.01
same,normalized growth,"locus YGL253W, strain hxk2, stronger effect = lower value",0.974
same,normalized growth,"locus YGR078C, strain PAC10, stronger effect = lower value",0.989
same,normalized growth,"locus YGR135W, strain pre9, stronger effect = lower value",0.977
same,normalized growth,"locus YGR229C, strain SMI1, stronger effect = lower value",0.993
same,normalized growth,"locus YGR252W, strain gcn5, stronger effect = lower value",0.846
same,normalized growth,"locus YHR013C, strain ard1, stronger effect = lower value",0.944
same,normalized growth,"locus YHR027C, strain rpn1, stronger effect = lower value",0.981
same,normalized growth,"locus YHR030C, strain SLT2, stronger effect = lower value",1.01 and 0.997
same,normalized growth,"locus YHR079C, strain IRE1 (second series), stronger effect = lower value",1.01
same,normalized growth,"locus YHR079C, strain IRE1, stronger effect = lower value",0.989
same,normalized growth,"locus YHR094C, strain hxt1, stronger effect = lower value",1
same,normalized growth,"locus YHR129C, strain ARP1, stronger effect = lower value",1.01
same,normalized growth,"locus YHR142W, strain chs7, stronger effect = lower value",0.955
same,normalized growth,"locus YHR200W, strain rpn10, stronger effect = lower value",0.988
same,normalized growth,"locus YIL066C, strain RNR3, stronger effect = lower value",1.01
same,normalized growth,"locus YIL073C, strain SPO22, stronger effect = lower value",0.982
same,normalized growth,"locus YIL125W, strain kgd1, stronger effect = lower value",1
same,normalized growth,"locus YIR030C, strain dcg1, stronger effect = lower value",1
same,normalized growth,"locus YJL092W, strain hpr5, stronger effect = lower value",0.972
same,normalized growth,"locus YJL095W, strain BCK1 (second series), stronger effect = lower value",0.98
same,normalized growth,"locus YJL095W, strain BCK1, stronger effect = lower value",0.985 and 1.01
same,normalized growth,"locus YJL115W, strain asf1, stronger effect = lower value",0.969
same,normalized growth,"locus YJL129C, strain trk1, stronger effect = lower value",0.995
same,normalized growth,"locus YJL134W, strain LCB3, stronger effect = lower value",1.01
same,normalized growth,"locus YJL154C, strain vps35, stronger effect = lower value",0.984
same,normalized growth,"locus YJL164C, strain tpk1, stronger effect = lower value",0.962
same,normalized growth,"locus YJL166W, strain qcr8, stronger effect = lower value",0.945
same,normalized growth,"locus YJL168C, strain set2, stronger effect = lower value",1
same,normalized growth,"locus YJL187C, strain SWE1 (second series), stronger effect = lower value",1.01
same,normalized growth,"locus YJL187C, strain SWE1, stronger effect = lower value",0.97
same,normalized growth,"locus YJR043C, strain POL32, stronger effect = lower value",0.993
same,normalized growth,"locus YJR066W, strain TOR1, stronger effect = lower value",0.958
